Measured values reported in PubChem BioAssay (NCI).
About 83,000 compounds went through this panel and 20% of them were active in at least one assay; those are over-represented in the sample as a whole.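 Single-concentration screen, 48 h exposure, 96-well plates. Endpoint: percent growth. Below 10 = active.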 Activity calls are given as the source filed them.

The compounds below were run on NCI-H460 lung (assay: NCI-60 one-dose screen, 48 h (100 = growth as untreated, 0 = no growth, -100 = all killed)). Conditions: 10 µM unless noted.
Protocol: Growth inhibition of the NCI-H460 human Non-Small Cell Lung tumor cell line is measured as a screen for anti-cancer activity. Cells are grown in 96 well plates and exposed to the test compound for 48 hours. Compounds are tested at a single concentration, which is 10^-5 M for most compounds. The reported endpoint is percent growth (GI% or GIPRCNT), where numbers from 0 - 100% represent growth inhibition, and numbers from -100% - 0 represent cell death. For example, a value of 40 represents 60% growth inhibition. A value of 0 means no net growth occurred over the course of the experiment. A value of -40 indicates 40% of cells at the beginning of the experiment died by the end of the experiment. A value of -100 means all cells are dead at the end of the experiment.
NCI-60 Human Tumor Cell Lines Screen was performed using the standard one-dose NCI protocol, which is described in more detail at https://dtp.cancer.gov/discovery_development/nci-60/default.htm.
Compounds with GIPRCNT values below 10 were considered active. Activity score was based on GIPRCNT using the following formula: […]
Score is 0 for GIPRCNT values of 100 or above, 50 for GIPRCNT values of 0, and 100 for GIPRCNT values of -100.
With `CC(Cc1cccc(C(F)(F)F)c1)NCCOC(=O)c1ccccc1` (stereo not given) the growth was 114% (inactive). In the case of `COc1ccc(/C=C/C(=O)c2ccc(-n3cc(CN4CCN(c5cc6c(cc5F)c(=O)c(C(=O)O)cn6C5CC5)CC4)nn3)cc2)cc1OC`, the growth was 53.1% (inactive). In the case of `Cc1cccc[n+]1CCC[n+]1ccccc1C`, the growth was 106% (inactive). For `O=[N+]([O-])c1ccc(NS(=O)(=O)c2cc(Cl)ccc2Cl)c2ccccc12`, the growth was 46.6% (inactive). With `COc1cc(/C=C/C(=O)c2c(C)n([O-])c3cc(C)c(C)cc3[n+]2=O)cc(OC)c1OC` the growth was 35.4% (inactive). For `CCCc1nn2c(CCC(=O)c3nc4ccc([N+](=O)[O-])cc4[nH]3)nnc2s1`, the growth was 104% (inactive). In the case of `C#CCn1c(-c2cc(OC)c(OC)cc2Br)nc(-c2ccccc2)c1-c1ccccc1`, the growth was 10.8% (inactive). With `COc1ccc(-c2nn(-c3ccc(NC(=O)Nc4ccc(Cl)c(Cl)c4)cc3)cc2-c2ccncc2)cc1Cl` the growth was -21.1% (active). In the case of `CCOC(=O)C(C)(CSSCC(C)(NC(=O)c1ccc2ccccc2c1)C(=O)OCC)NC(=O)c1ccc2ccccc2c1` (stereo not given), the growth was 102% (inactive). With `C=CCOc1ccc(/C(Cl)=N/N=C(\Cl)c2cc(OC)c(OC)c(OC)c2)cc1` the growth was 48% (inactive). With `O=c1c2ccccc2sc2c(N3CCCC3)nc3ccccc3c12` the growth was 96.7% (inactive). For `C=CCn1c(SCC(=O)Nc2ccc(/C(C)=N\O)cc2)nnc1-c1cc(-c2ccc(OC)cc2)nc2ccccc12`, the growth was 27.8% (inactive). In the case of `COc1ccc(-c2nnc(SCC(=O)Nc3ccc(C(=O)/C=C/c4ccc(Cl)cc4)cc3)o2)cc1OC`, the growth was 70% (inactive). With `COc1cc2ncn3c(=O)c4c5c(sc4nc3c2cc1OC)CCCCC5` the growth was 99.5% (inactive). For `Nc1ncnc2c1c(-c1ccc(Oc3ccccc3)cc1)nn2C[C@H]1SSC[C@@H]1O`, the growth was 22% (inactive). For `CC(C)(C)NC(C1=CC(C)(C)c2ccccc2C1=O)c1ccccc1` (stereo not given), the growth was -49.2% (active). For `O=[N+]([O-])c1ccc(NS(=O)(=O)c2ccccc2)c2ccccc12`, the growth was 38.2% (inactive). With `Nc1nc(Cl)cc(NCc2ccc(CNc3cc(Cl)nc(N)n3)cc2)n1` the growth was 115% (inactive). With `COc1ccc(Cl)cc1NC(=O)c1cc2c([nH]1)-c1nc(NC(=O)C(C)C)sc1CC2` the growth was 106% (inactive). In the case of `CC(C)C1(C(C)C)NC(=O)NC1=O`, the growth was 99.9% (inactive). `CC(C)(C)NCC(O)COc1c(Br)c(Br)c(Br)c2c1OC(C)(C)C2` (stereo not given) was tested, and the growth was -63.7% (active). `COc1ccc(Cn2cc3c(c2-c2cc(OC)c(OC)c(OC)c2)CCc2c(CO)noc2-3)cc1` was tested, and the growth was 4.62% (active). In the case of `COc1ccc(-c2nnc(SCC(=O)Nc3ccc(C(=O)/C=C/c4ccc(OC)c(OC)c4)cc3)o2)cc1`, the growth was 95.1% (inactive). For `O=C(O)c1ccccc1C(=O)c1ccc(I)cc1`, the growth was 105% (inactive). `COc1cc(CN(c2ccc(Cl)cc2)C2OC(=O)c3ccccc32)cc(OC)c1OC` (stereo not given) was tested, and the growth was 57.4% (inactive). In the case of `COc1ccc(C2=NN(C(=O)COc3ccc(Cl)cc3)C(O)(c3cc(F)c(Cl)cc3Cl)C2)cc1` (stereo not given), the growth was 109% (inactive). In the case of `CCOc1ccc(-n2c(-c3cc(OC)c(OC)c(OC)c3)nnc2-c2ccc(OC)cc2N)cc1`, the growth was 42.3% (inactive). With `Nc1ncc(-c2ccc3ncnc(Nc4cncc(Cl)c4)c3c2)cn1` the growth was 67.8% (inactive). With `CSc1ccc(C(=O)C[n+]2cccc(C)c2)cc1` the growth was 109% (inactive). In the case of `Cc1cc(O[C@@H]2O[C@@H](C)[C@H](O)[C@@H](O)[C@H]2O)c2c3c(c(O[C@@H]4O[C@@H](C)[C@H](O)[C@@H](O)[C@H]4O)cc2c1)C(=O)c1c(O)cccc1C3=O`, the growth was 84.8% (inactive). With `N#Cc1c(N)nc2c(c1N)C(c1ccc(Cl)cc1)C1=C(CCCC1=O)N2c1sc2c(c1C#N)CCCC2` (stereo not given) the growth was 97.3% (inactive). In the case of `Cc1cn([C@]2(CF)O[C@H](CO)C2C)c(=O)[nH]c1=O` (stereo not given in full), the growth was 125% (inactive). In the case of `CCOC(=O)CSc1nnc(-c2cc3c([nH]c4ccccc43)c(-c3cccc(O)c3)n2)n1-c1ccc(C)cc1`, the growth was 103% (inactive). In the case of `Cc1ccc(-c2nc3c(N=Nc4ccc(S(N)(=O)=O)cc4)c(N)nn3c(N)c2C#N)cc1`, the growth was 27.9% (inactive). In the case of `CCCCCn1ncc(-c2c(O)c(O)cc3c(O)c(-c4c(C)cc5c(-c6cnn(CCCCC)n6)c(O)c(O)cc5c4O)c(C)cc23)n1`, the growth was -3.01% (active). In the case of `Cc1ccc(-c2cn3cc([N+](=O)[O-])ccc3n2)cc1`, the growth was 97.6% (inactive). In the case of `O=C(Nc1ccc(-n2cc(-c3ccncc3)c(-c3ccc(O)c(Cl)c3)n2)cc1)c1ccc(Cl)c(Cl)c1`, the growth was 22.3% (inactive). `C/C(=N/O)c1ccc(NC(=O)Cn2nc(-c3ccc(Cl)cc3)nc2N)cc1` was tested, and the growth was 100% (inactive). In the case of `Nn1c(CN2CCN(c3cc4c(cc3F)c(=O)c(C(=O)O)cn4C3CC3)CC2)n[nH]c1=S`, the growth was 109% (inactive). For `O=C(Nc1ccc(-n2ccc3c(NC(=O)c4ccccc4)ncnc32)cc1)c1ccc(Cl)c(C(F)(F)F)c1`, the growth was -30.5% (active).
